The results in this text go back to ChEMBL document CHEMBL3433997, “St. Jude Leishmania screening dataset” (2016).

Broadly, the inhibition is the drop in the measured response relative to a control, in per cent.

What all share (type): functional
Test [1] has as its target Solute carrier family 2, facilitated glucose transporter member 1 (Homo sapiens) (UniProt P11166). Nature of the test: ST_JUDE_LEISH: Cytotoxicity at 2uM final concentration against transgenic Leishmania Mexicana promastigotes LmGLUT1 that are glucose transport deficient and complemented with the human glucose transporter GLUT1. Activity is measured by DNA content using SYBR green in vitro.

For test [2], the target named is Hexose transporter 1 (Plasmodium falciparum) (UniProt O97467). Nature of the test: ST_JUDE_LEISH: Cytotoxicity at 2uM final concentration against transgenic Leishmania Mexicana promastigotes LmPfHT that are glucose transport deficient and complemented with the Plasmodium falciparum hexose transporter. Activity is measured by DNA content using SYBR green in vitro.

In test [3] the target is Glucose transporter (Leishmania mexicana) (UniProt O61059). Kind of test: ST_JUDE_LEISH: Cytotoxicity at 2uM final concentration against transgenic Leishmania Mexicana promastigotes LmGT2 that are glucose transport deficient and complemented with the L. Mexicana glucose transporter 2. Activity is measured by DNA content using SYBR green in vitro.

Chain of Solute carrier family 2, facilitated glucose transporter member 1 (Homo sapiens) (P11166 whole entry): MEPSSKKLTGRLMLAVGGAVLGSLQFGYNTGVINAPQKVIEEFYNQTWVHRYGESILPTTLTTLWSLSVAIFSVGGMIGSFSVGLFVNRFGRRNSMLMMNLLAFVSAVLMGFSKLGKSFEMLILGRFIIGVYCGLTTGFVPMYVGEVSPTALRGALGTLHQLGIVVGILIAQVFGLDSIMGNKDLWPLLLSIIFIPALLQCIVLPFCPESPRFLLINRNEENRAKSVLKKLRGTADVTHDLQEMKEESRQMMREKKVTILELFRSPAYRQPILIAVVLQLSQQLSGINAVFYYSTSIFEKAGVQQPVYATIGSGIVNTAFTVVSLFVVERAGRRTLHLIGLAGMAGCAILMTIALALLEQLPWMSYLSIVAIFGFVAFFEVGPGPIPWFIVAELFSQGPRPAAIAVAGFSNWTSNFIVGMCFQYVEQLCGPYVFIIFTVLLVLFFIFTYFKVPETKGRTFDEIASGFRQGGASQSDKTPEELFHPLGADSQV

On to `CCOc1cc2ncnc(Nc3cc(Cl)c(Cl)c(Cl)c3)c2cc1OCC`, for which the values for the inhibition in test [1], in test [2] and in test [3] were 0.38%, 1.95% and 1.59%, respectively.
With `CCCCOc1ccc(CNCCCCCCNCc2ccc(OCCCC)c3ccccc23)c2ccccc12`, the results for the inhibition in test [1], in test [2] and in test [3] were 104%, 102% and 103%, respectively.
On to `CN(C)c1ccc(/N=C2/N/C(=N/c3ccc(N(C)C)cc3)c3ccccc32)cc1`, for which the inhibition amounted to 4.81% in test [1], 6.38% in test [2] and 3.25% in test [3].
For `COc1ccc(CNCc2ccc(-c3ccc(-c4nc5cc(C(F)(F)F)ccc5[nH]4)s3)cc2)cc1` the same measures were 3.27%, 1.92% and 2.4%.
The matching figures for `CCC[C@@H]([C@@H](CC1CCC(C)CC1)C(=O)N[C@@H](CCCCNC(=O)c1ccccn1)C(=O)Nc1nccs1)N(O)C=O` (stereo partly specified): 2.27%, 4.29% and 1.8%.
Regarding `CNC(=O)c1ccccc1Nc1nc(Nc2ccc(N3CCN(C)CC3)nc2)ncc1C`, the figures for the inhibition in test [1], in test [2] and in test [3] were 12%, 11.3% and 9.03%, respectively.
For the compound `CC1CN(CCCn2c3ccccc3c3ccc(C(=O)CCCN(C)C)cc32)CC(C)N1` (stereo unspecified), the values for the inhibition in test [1], in test [2] and in test [3] were 1.15%, 1.4% and 1.24%, respectively.
The matching figures for `CC(CN1CCN(C)CC1)C(=O)Nc1ccc(-c2cccc(-c3nc4cc(C(F)(F)F)ccc4[nH]3)c2)cc1` (stereo unspecified): -0.51%, 0.32% and -2.84%.
The matching figures for `CN1CCN(CCCN(Cc2ccc(-c3cccc(CNC4CCCC4)c3)cc2)C(=O)/C=C/c2ccccc2)CC1`: 10.2%, 9.42% and 6.94%.
The matching figures for `CCN(CC(C)O)C(=O)c1ccc(-c2cccc(-c3nc4cccc(C)c4[nH]3)c2)cc1` (stereo unspecified): 0.34%, 1.63% and 0.11%.
On to `Cc1cc(Cl)ccc1N(Cc1ccccc1)c1ccnc(Cl)n1`, for which the figures for the inhibition in test [1], in test [2] and in test [3] were 1.11%, 1.68% and 0.11%, respectively.
The matching figures for `CS(=O)(=O)c1ccc(CNCc2ccc(-c3cccc(-c4nc5cc(C(F)(F)F)ccc5[nH]4)c3)cc2)cc1`: 3.2%, 3.79% and 1.5%.
`O=C(/C=C/c1ccc(Cl)c(Cl)c1)N1CCC(CCN2CCc3[nH]c4ccccc4c3C2)CC1`: the inhibition is 12.4% in test [1], 5.55% in test [2] and 4.33% in test [3].
`COc1cc(F)c2nccc([C@@H](O)CN3CCC(NC(=O)OCc4ccccc4)C(F)C3)c2c1` (stereo partly specified): the inhibition worked out at 11.6% in test [1], 16.3% in test [2] and 3.75% in test [3].
The matching figures for `O=C(NCCCCN1CCN(c2ccc3c(c2)CCC3)CC1)c1ccc(NC(=O)c2ccc(Cl)cc2)cc1`: 55.3%, 38.1% and 24.9%.
With `CCCCC1(c2ccc(F)cc2)NC(=O)N(CC(=O)c2cc(C)n(Cc3ccco3)c2C)C1=O` (stereo unspecified), the results for the inhibition in test [1], in test [2] and in test [3] were -0.18%, 0.18% and -0.26%, respectively.
Consider `CC(C(=O)Nc1ccc(Br)cc1Br)N1CCN(C(=O)c2ccco2)CC1` (stereo unspecified), for which the inhibition in test [1] is -0.66%; in test [2] it was 1.36%; in test [3], 1.86%.
`COc1cc2nc(C)nc(Nc3ccc(Oc4ccccc4)cc3)c2cc1OC`: the inhibition is -2.63% in test [1], 2.09% in test [2] and -1.95% in test [3].
Regarding `COc1ccccc1Nc1nc(C)cc(NCc2ccc(-n3ccnc3)cc2)n1`, the inhibition in test [1] came to 8.92%; in test [2], 7.52%; in test [3] it was 3.48%.
Turning to `Cc1[nH]c(C)c(-c2ccc(-c3cc(C(F)(F)F)cc(C(F)(F)F)c3)nc2)c(=O)c1Br`, the inhibition in test [1] is 4.9%; in test [2], 5.44%; in test [3], 5.42%.
The matching figures for `O=C(/C=C/c1ccc(Cl)c(Cl)c1)NC1CCC(CN2CCC(Cc3cc4ccccc4[nH]3)CC2)CC1` (stereo unspecified): 4.78%, 1.97% and 3.2%.
The matching figures for `Cc1nc(-c2nc(NCc3ccc4c(c3)OCO4)ncc2-c2ccsc2)sc1C`: -0.05%, -0.48% and 0.68%.
